Pf apPOL block = Pf-apPOL inhibitors, biochemical, fluorescence; Plasmodium falciparum apicoplast DNA polymerase (apPOL); Recombinant Pf-apPOL, molecular beacon fluorescence, 1.5 h; inhibition, % at 10 µM; 210,000 compounds, 0.25% hits
mHTT CaM bind = mutant huntingtin-calmodulin interaction inhibitors – biochemical, AlphaScreen, primary screen. P42858. AlphaScreen His-mHTT/GST-CaM binding, luminescence. inhibition, % at 15 µM. 190,000 compounds, 3.6% hits. AID 1671202, 2021
Numbers stand for hits; i = inactive; nt = no result given; ! = not confirmed by another sample. A selection: hits, their analogues and other compounds. The true share with any hit is near 3.5%. Cut-off read from the data, not from the text of the source: active = inhibition above about 50%; inactive = the rest.

SMILES	Pf apPOL block	mHTT CaM bind
COC(=O)c1ccc(NC(=O)CN2CC(c3nc(-c4cnccn4)no3)C2)cc1	i	i
Cc1ccc(S(=O)(=O)Nc2cccc3ccc(-n4nc(C)cc4C)nc23)cc1	60	i
CCOc1ccccc1C(=O)N1CCC2(CC1)NC(=O)N(Cc1ccc(Cl)cc1)C2=O	i	55
O=C(Nc1nc(-c2ccccc2)c(-c2ccccc2)o1)c1cccs1	i	62.0
c1ccc(C2=NNC(c3ccccc3)=NN2)cc1	99!	i
COc1ccc(C(CCN2CCOCC2)c2c(OC)cc(OC)c3c(-c4ccccc4)cc(=O)oc23)cc1 (centres undefined)	i	66
CCN(CC)CCCNC(=O)Cc1cn(C)c2ccccc12	i	i
CCN(CC)C(=O)c1cc2c(n1C)CCN(Cc1cccc(C)c1)C2	i	i
COc1ccc(-c2cn3ccn(-c4ccc(F)cc4)c(=O)c3n2)cc1	i	i
Cc1cccc(N(CC(=O)Nc2ccc(F)cc2)S(=O)(=O)c2ccccc2)c1C	i	100
Fc1ccc(-c2nc(-c3ccc4nncn4c3)no2)c(Cl)c1	i	i
CCOc1ccc(-c2csc(NC(=O)c3cncc(Br)c3)n2)cc1	i	i
COCCN=C1Nc2ccccc2NC12CCCN(C(=O)c1ccccn1)C2 (centres undefined)	i	i
COc1cc(/C=C2/SC(c3ccc(C)cc3)=NC2=O)cc(OC)c1O	i	i
COc1ccc(S(=O)(=O)CCC(=O)Nc2ccc(Cl)c(C(F)(F)F)c2)cc1	i	i
CCOc1ccc(-c2c(C#N)c(N)nc(SCC(=O)c3ccc(C)cc3)c2C#N)cc1	i	i
COc1ccc(C2=NN(C(=O)CN3CCCCC3)C(c3ccccc3Cl)C2)cc1 (centres undefined)	i	i
Cc1cc(NC(=O)c2ccccc2)cc(NC(=O)c2ccccc2)c1C	52	i
COc1cc(OC)cc(N2CCN(Cc3ccc(F)cc3)C(C)C2=O)c1 (centres undefined)	i	79
Cc1cccc(N(CC(=O)N2CCOCC2)S(=O)(=O)c2ccccc2)c1C	i	i
COc1ccc(CN2COc3cc(C)c(Cl)c(C)c3C2)cc1	i	i
O=C1/C(=C/c2c[nH]c3ccccc23)CC/C1=C\c1c[nH]c2ccccc12	i	98
Clc1cccc(Nc2nc3nonc3n3nnnc23)c1	i	i
COc1ccc(C2C=C(c3cccs3)Nc3ncnn32)cc1OC (centres undefined)	i	i
CC(=O)Nc1ccc(N=Cc2cc(C)cc(I)c2O)cc1	i	65
SMILES	Pf apPOL block	mHTT CaM bind
COc1cccc(NC(=O)N2CCc3c(nc4cc(-c5ccccc5Cl)[nH]n4c3=O)C2)c1	i	50.9
O=C1C(C=Nc2[nH]ncc2-c2ccccc2)=C(O)c2ccccc21	i	nt
COCCCNC(=O)C1(C)CCC(=O)N1c1cccc(C)c1C (centres undefined)	i	i
Cc1cccc(C(=O)N2CCCC(C(=O)NCc3ccco3)C2)c1 (centres undefined)	i	i
O=[N+]([O-])c1cccc(C2CC(c3ccc(Cl)cc3)Nc3nnnn32)c1 (centres undefined)	i	i
Clc1nc(C(Cl)(Cl)Cl)nc2ccccc12	i	100.0
Cc1cccc(C(=O)Nc2c3c(nn2-c2ccccc2C)CSC3)c1	i	58
COC(=O)C1CN(C)CCC1=O (centres undefined)	nt	i
Cc1oc(C2CCN(C(=O)Cc3ccc(F)cc3)CC2)nc1C(=O)N1CCCC1	i	i
COc1ccccc1N1CCN(Cc2ccc(NC(C)=O)cc2)CC1	i	i
O=C(Nc1nc2c(s1)CNCC2)C1CC1	i	i
Cc1cccc(N2C(=O)CC(N3CCN(C/C=C/c4ccccc4)CC3)C2=O)c1 (centres undefined)	i	i
COCCNC(=O)C(=O)NCCCN1CCN(c2ccccc2)CC1	i	i
O=C1Nc2ccc(Br)cc2C(c2ccccc2Cl)C1N1CCCCC1 (centres undefined)	i	80.0
COCCN=C1Nc2ccccc2NC12CCCN(C(=O)Cc1ccccc1F)C2 (centres undefined)	i	99.9
Cc1noc(CNC(=O)c2cc(-c3ccco3)[nH]n2)n1	i	i
Cc1cccc(NC(=O)Cc2nc(-c3ccccc3)n[nH]2)c1C	i	i
COCCN1COc2ccc3c(=O)c(-c4ccccc4OC)c(C)oc3c2C1	i	i
O=C(NCCOc1cccc2cccnc12)c1cc(Cl)ccc1Cl	i	i
Cc1ccc(C(=O)N2CCc3c(nc4cc[nH]n4c3=O)C2)cc1F	i	i
Cc1nn(-c2ccc(C(=O)NCCN(C)C)cc2)c2c1C(=O)CCC2	i	i
N#CC1=C(N)SC(N)=C(C#N)C1c1ccc([N+](=O)[O-])s1	nt	67

Screening data deposited in PubChem BioAssay by University of Kansas High Throughput Screening Laboratory.
